Laboratory results from PubChem BioAssay (NCATS).
Records with an inconclusive call do not appear. Unmarked numbers belong to inactive results. Calls of active or inactive are those of the source. Calls follow the shape of the dose curve; as a rule, active = well fitted cell-killing curve with a large enough effect; inconclusive = small, poorly fitted or top-dose-only effect; inactive = flat fitted curve, though single readings scatter.

assay: Cellular viability qHTS for adrenocortical cancer (ACC) cell line SW-13 (AID 1963989); conditions: SW-13 ACC cells viability, CellTiter-Glo, 48 h; activity (max response): stronger effect = lower value; also: nearly all actives have a fitted effect of over 65% in size;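 as to activity (max response): cells grown in serum-free medium with ITS supplement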
How it was run: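 SW-13 cells in ITS-supplemented serum-free DMEM were plated overnight, then exposed for 48 h at 37C to compound titrations (up to 46 uM final). Viability was read by CellTiter-Glo luminescence; four-parameter logistic fits gave IC50 and efficacy.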
% is scaled to controls: 0 for no effect and ±100 for the full control effect; potency is read from the fitted curve at half-maximal effect.

Row | SMILES | activity (max response) [%] | Potency
1 | C[C@H]1C[C@H]2[C@@H]3CCC4=CC(=O)C=C[C@]4(C)[C@@]3(Cl)[C@@H](O)C[C@]2(C)[C@@]1(O)C(=O)CO | -3.23 | 
2 | CC(C)OC(=O)c1cc(C(=O)OC(C)C)cc([N+](=O)[O-])c1 | 4.98 | 
3 | CC[C@@]1(O)C(=O)OCc2c1cc1n(c2=O)Cc2c-1nc1ccccc1c2CCNC(C)C |  | 0.0823 µM (active)
4 | Cc1nc(NC(=O)N2CCC[C@H]2C(N)=O)sc1-c1csc(C(C)(C)C)n1 | -23.3 | 
5 | COc1cc(C)c(/C=C/C(C)=C/C=C/C(C)=C/C(=O)O)c(C)c1C | -22.4 | 
6 | Cc1ccc(-n2nc(C(C)(C)C)cc2NC(=O)NCc2cc(F)ccc2Oc2ccc3c(cnn3CCO)c2)cc1 |  | 17.8 µM (active)
7 | Cc1ccc2cc(-c3c(C)ccc(C(=O)c4c(-c5ccccc5)n(C)n(-c5ccccc5)c4=O)c3N)ccc2n1 | -12.9 | 
